From the supplement of paper PMC10849652
Targets with a hit are over-represented here; the source holds about 7,900 in all. About 0.6% of all pairs of compound and target were hits.

Biological target: YOD1 (UniProt Q5VVQ6)
Experiment: log2 fold change, soluble protein after heating vs DMSO (PISA); higher = thermal stabilisation; K562 cells, 10 uM, 30 min; active = over 0.2 and 3.5 SD of the protein, either way, in both replicates (recomputed)
In short: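 K562 cells at 2×10^6 cells/mL were treated for 30 min with 10 μM compound, and aliquots were heated for 3 min over 48°C-58°C before pooling. Extraction used PBS with 0.5% NP-40 at 4°C, and soluble protein was the supernatant after 21,000xg for 90 min, measured by TMTpro 16plex LC-MS/MS with channel sums equalised. Thermal stability values, relative to control samples and from duplicates, are log2 fold changes.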

YOD1, sequence (Q5VVQ6 whole entry, looked up): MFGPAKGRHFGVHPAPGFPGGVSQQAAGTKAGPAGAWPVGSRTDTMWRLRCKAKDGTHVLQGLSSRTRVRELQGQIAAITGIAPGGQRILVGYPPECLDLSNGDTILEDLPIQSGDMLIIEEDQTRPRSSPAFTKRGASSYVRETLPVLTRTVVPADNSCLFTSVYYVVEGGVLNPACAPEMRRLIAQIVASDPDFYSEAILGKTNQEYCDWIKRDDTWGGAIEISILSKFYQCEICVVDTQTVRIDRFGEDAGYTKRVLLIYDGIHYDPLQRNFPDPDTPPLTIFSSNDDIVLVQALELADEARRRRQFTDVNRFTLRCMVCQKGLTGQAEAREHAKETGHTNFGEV

log2 fold change, inactive:
CN1CCN(CCOc2cc(OC3CCOCC3)c3c(Nc4c(Cl)ccc5c4OCO5)ncnc3c2)CC1 [saracatinib] -0.034
C[C@@H](N)c1ccc(C(=O)Nc2ccnc3[nH]ccc23)cc1 -0.04
Fc1ccc(Cl)cc1-c1nc(Nc2ccncc2)c2nccnc2n1 0.021
Cc1cc(Nc2cc(N3CCN(C)CC3)nc(Sc3ccc(NC(=O)C4CC4)cc3)n2)n[nH]1 [tozasertib] 0.043
c1cc(OCCN2CCCCC2)cc(-c2n[nH]c3ccc(-c4nnc[nH]4)cc23)c1 0.043
C/C(=N\NC(=O)c1cccc(S(=O)(=O)N2CCOCC2)c1)c1cc(Cl)ccc1O 0.053
O=C(Nc1cccc(Nc2ncc(Br)c(NCCc3cnc[nH]3)n2)c1)N1CCCC1 -0.012
NC1(c2ccc(-c3nc4ccn5c(=O)[nH]nc5c4cc3-c3ccccc3)cc2)CCC1 -0.138
Cc1cccc(-c2[nH]c(C(C)(C)C)nc2-c2ccc3nccnc3c2)n1 0.026
CC(C)N(C[C@H]1O[C@@H](n2cnc3c(N)ncnc32)[C@H](O)[C@@H]1O)[C@H]1C[C@@H](CCc2nc3cc(C(C)(C)C)ccc3[nH]2)C1 [pinometostat] -0.021
COc1cc2nc(-c3cc(F)ccc3O)nc(N[C@@H]3CNC[C@H]3C(C)(C)O)c2cc1OC 0.018
CNC(=O)c1ccccc1Nc1nc(Nc2ccc(N3CCOCC3)cc2OC)ncc1Cl 0.011
O=C(Nc1nc2ccccc2n1CCN1CCOCC1)c1cccc([N+](=O)[O-])c1 [IRAK-1-4 Inhibitor I] 0.019
C[C@@H](Oc1cc(-c2cnn(C3CCNCC3)c2)cnc1N)c1c(Cl)ccc(F)c1Cl [crizotinib] -0.052
COc1cc(Nc2ncc3c(n2)-c2ccc(Cl)cc2C(c2c(F)cccc2OC)=NC3)ccc1C(=O)O [alisertib] 0.19
CN1CC[C@H](c2c(O)cc(O)c3c(=O)cc(-c4ccccc4Cl)oc23)[C@H](O)C1 [alvocidib] -0.088
CN1CCc2c(c3ccccc3n2Cc2ccc(C(=O)NO)cc2)C1 [Tubastatin A] 0.072
O=C1c2ccccc2-c2n[nH]c3cccc1c23 0.012
CNCc1ccc(-c2[nH]c3cc(F)cc4c3c2CCNC4=O)cc1 [rucaparib] -0.041
COc1cccc2cc(-c3nc([C@H]4CC[C@H](C(=O)O)CC4)n4ncnc(N)c34)[nH]c12 0.011
Cc1ccc2c(=O)c3ccccc3n(CCCN)c2c1C 0.063
O=C1NC(=O)C(c2cnc3ccccn23)=C1c1cn2c3c(cc(F)cc13)CN(C(=O)N1CCCCC1)CC2 -0.079
COc1ccc(Cn2ccc3ccc(C(=O)NO)cc32)cc1 0.037
CN(C)CC(=O)Nc1ccc2[nH]c(=O)c3ccccc3c2c1 0.043
COc1cc(C(=O)O)ccc1NC(=O)[C@@H]1N[C@@H](CC(C)(C)C)[C@](C#N)(c2ccc(Cl)cc2F)[C@H]1c1cccc(Cl)c1F [idasanutlin] -0.038
O=C1NC(=NCc2cccs2)S/C1=C\c1ccc2ncccc2c1 0.066
NC(=O)c1cnc(N[C@@H]2CCCC[C@@H]2N)nc1Nc1cccc(-n2nccn2)c1 -0.061
Cc1ccc(-n2nc(C(C)(C)C)cc2NC(=O)Nc2ccc(OCCN3CCOCC3)c3ccccc23)cc1 [doramapimod] 0
NC1(Cc2ccc(Cl)cc2)CCN(c2ncnc3[nH]ccc23)CC1 -0.037
CC(=O)c1cnc2ccc(-c3cc(Cl)c(O)c(Cl)c3)nc2c1N[C@H]1CC[C@H](CN(C)C)CC1 -0.04
